IDE inh: inhibits human insulin-degrading enzyme in HEK cells | FAbetaB cleavage, fluorescence polarization | actives 0.41% (n = 320,000) | P14735 | inhibition, % at 5.59 µM;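 active = percent inhibition above the average of all tested compounds plus 3 SD, set per screening campaign, cut at about 16% in these data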;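 also: IDE supplied by intact live HEK cells; FP after avidin binding of uncleaved biotin substrate so inhibition keeps polarization high; 0% = DMSO wells and 100% = 60 µM reference IDE inhibitor Ii1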
PolyA inhibitor: blocks polyadenylation in yeast reporter cells. S. cerevisiae SKY197-pL101 polyadenylation reporter, beta-gal luminescence; efflux-impaired pdr1/pdr3 knockout yeast; score 100 = 6 SD above DMSO. activity score, % at 12 µM. actives 0.02% (n = 300,000);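 active = lowest replicate activity score at least 50, where 100 means six control SD above control mean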;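 also: yeast exposed to compound for 9 h at 30 °C; higher score means more reporter readthrough which indicates perturbed polyadenylation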
ALR inh: human ALR oxidase inhibition via reduced H2O2 | P55789 | purified ALR, DTT oxidation, H2O2 HRP-luminol luminescence | inhibition, % (concentration not given with the values) | actives 3.8% (n = 290,000) | AID 485317;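 active = mean replicate inhibition above about 79%, with every replicate also reaching it, limit read from the data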
Target sequence (P55789 whole entry, looked up): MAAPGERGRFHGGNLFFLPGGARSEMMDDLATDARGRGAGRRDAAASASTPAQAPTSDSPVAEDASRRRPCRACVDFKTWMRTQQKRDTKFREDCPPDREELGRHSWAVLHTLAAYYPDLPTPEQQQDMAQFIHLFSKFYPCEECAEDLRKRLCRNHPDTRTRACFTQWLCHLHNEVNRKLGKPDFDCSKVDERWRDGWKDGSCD
PfM18AAP inh: blocks P. falciparum M18 aspartyl aminopeptidase; recombinant PfM18AAP, H-Glu-NHMec fluorogenic cleavage; inhibition, % at 7.35 µM; actives 1.2% (n = 290,000); AID 1822;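 active = inhibition above the campaign mean inhibition over all tested compounds plus 3 SD, cut at about 28% in these data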;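 also: 0% = plate median of test compound wells and 100% = 2 mM ZnCl2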
CaV13 ICDI inh: Primary screen for inhibitors of IQ motif and Ca2+-dependent inactivation inhibitor domain binding in CACNA1D, Förster resonance energy transfer in living cells, … | HEK cells, CFP/YFP FRET ICDI-IQ, plate reader, 10 min; percent FRET-ratio fall versus neutral wells | inhibition, % at 12.3 µM | actives 0.098% (n = 340,000) | AID 743397;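 active = mean replicate inhibition of at least 30% and at least 1% of replicates passing that level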;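 also: 0% = median of the neutral control wells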
IDE cell activ: boosts human insulin-degrading enzyme activity in HEK cells; P14735; FAbeta-B cleavage, fluorescence polarization; 0% vehicle, 100% cell-free pure enzyme wells; activation, % at 5.96 µM; AID 493087; actives 0.073% (n = 340,000);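 active = activation above the mean of all tested compounds plus 3 SD, set per screening campaign, cut at about 17% in these data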
Active calls of the source: *; ? = inconclusive; nt = no result shown. This is a sample that favours compounds with a hit; in the whole collection about 4.1% have one here.

SMILES	IDE inh	PolyA inhibitor	ALR inh	PfM18AAP inh	CaV13 ICDI inh	IDE cell activ
COC(=O)c1sc(N2C(=O)C(=O)/C(=C(/O)c3ccccc3)C2c2ccco2)nc1C (centres undefined)	2	3	90*	22	-8	0
COc1ccc(CCN2CC(C(=O)NCc3ccc(F)cc3)CC2=O)cc1OC (centres undefined)	0	8	-4	1	-2	2
Cc1ccc(C(=O)N(c2ccccn2)C(C)c2ccco2)cc1C (centres undefined)	5	4	97*	-2	-6	5
COc1ccc(CNC(=O)COc2cc3c(c4oc(=O)cc(C)c24)CCC(C)(C)O3)cc1OC	-2	-13	-17	4	nt	3
CCOC(=O)c1ccc(NC(=O)C(C)Sc2nc(O)c(-c3ccccc3)c(=O)[nH]2)cc1 (centres undefined)	-4	4	99*	6	-2	6
CC(=O)OCC(=O)C1(O)CCC2C3CCC4=CC(=O)CCC4(C)C3(F)C(O)CC21C (centres undefined)	nt	nt	nt	nt	-6	-3
O=C(CCn1c(=S)[nH]c2ccccc2c1=O)NCCCN1CCOCC1	7	12	8	0	-5	5
COc1cc(/C=N/NC(=O)c2ccc3c(c2)OCO3)ccc1O	nt	5	99*	8	-7	0
Nc1ccc2c(c1)Nc1ccccc1CC2	1	9	99*	8	-5	2
COC(=O)C(F)(F)Sc1c(C)[nH]c2ccccc12	3	nt	99*	3	-7	-2
O=C(Oc1ccc(/C=N/O)cc1)c1ccccc1Cl	-3	-15	99*	5	-15	6
Cc1ccc(S(=O)(=O)NCC(=O)OCc2csc(-c3ccccc3)n2)cc1	5	-9	17	-1	-6	-4
O=C(O)CS(=O)CC(=O)Nc1cccc(C(F)(F)F)c1 (centres undefined)	9	?	99*	6	-8	3
COc1ccc2cc(C3CC=C(COC(C)=O)CN3S(=O)(=O)c3ccccc3[N+](=O)[O-])n(C(=O)OC(C)(C)C)c2c1 (centres undefined)	nt	nt	nt	nt	-6	nt
Cc1ccc(-c2cnn(-c3ccccc3)c2N)cc1	-2	-7	1	-1	-3	1
CC(C)Cc1nnc(NC(=O)CCC(=O)N2CCN(Cc3ccccc3)CC2)s1	0	1	-1	2	-3	7
Cc1cccc(N2CCN(c3ccc(NC(=O)/C=C(/C(=O)O)c4ccccc4)cc3)CC2)c1	0	7	96*	7	nt	8
O=C(Nc1ccccc1)N(Cc1ccccc1)C1=NCCS1	1	11	99*	-1	nt	2
C=CCN(CC=C)S(=O)(=O)c1ccc(C(=O)Nc2nnc(COC)o2)cc1	-2	9	?	1	1	8
C/C(=N\Nc1ccc([N+](=O)[O-])cc1)c1cccc(N)c1	5	-17	99*	9	-10	2
CC(NC(=O)C(=O)N1CCOCC1)C(c1cccs1)N1CCN(c2ccc(F)cc2)CC1 (centres undefined)	2	11	98*	7	-3	-1
COc1ccc(NC(=O)CSc2c(C)n[nH]c2C)cc1	8	21	99*	-4	-4	7
Cc1ccc(C2c3[nH]c4ccccc4c3C[C@H]3C(=O)N(c4ccccc4C(=O)N4CCC[C@H]4C(=O)O)C(=O)N23)cc1 (some centres undefined)	0	6	98*	-7	nt	3
CC(C)OCC(O)CCc1n[nH]c(=S)n1-c1ccccc1 (centres undefined)	-9	4	88*	17	-10	-3
O=C(c1cc2ccccc2o1)N1CCN=C1SCc1cccc(F)c1	-2	0	-42	6	7	5
SMILES	IDE inh	PolyA inhibitor	ALR inh	PfM18AAP inh	CaV13 ICDI inh	IDE cell activ
NC(=O)C1(N2CCCCC2)CCN(C(=O)CSc2nc3ccccc3s2)CC1	-2	3	nt	3	-6	1
CCCCSCc1[nH]c(=O)[nH]c1C(=O)CCCCC(=O)OCC	-1	16	nt	-5	-4	0
CSc1nccn1CC(=O)Nc1ccc(F)cc1	3	-1	98*	4	-5	2
CCC(=O)c1ccc(OCC(=O)Nc2cccc(S(=O)(=O)N(C)c3ccccc3)c2)cc1	11	nt	16	nt	-3	-8
CCN(CCO)Cc1cc(=O)oc2cc3c(cc12)CCC3	-1	18	87*	0	-9	5
CCOc1ccc(N2C(=O)C(Cl)=C(N3CCOCC3)C2=O)cc1	3	15	2	29*	-2	-7
CCCCN(C)S(=O)(=O)c1ccc(C(=O)Nc2nnc(C3=COCCO3)o2)cc1	-1	6	91*	6	-4	1
O=C(Nc1ccc(Nc2ccccc2)cc1)c1ccc(Cl)cc1	7	-18	12	nt	-5	-3
Cc1c(NC(=O)CSCc2ccc(Br)cc2)c(=O)n(-c2ccccc2)n1C	0	2	nt	-11	-2	3
N#Cc1ccc(CSc2nnc(NC(=O)c3ccc(=O)[nH]c3)s2)cc1	5	2	92*	7	-12	-1
O=C(/C=C/c1ccc(O)c(O)c1)OCCc1ccccc1	5	-9	98*	nt	-6	0
CC1=C(C(=O)OCC2CCCO2)C(c2ccc(F)cc2)NC(=O)N1 (centres undefined)	4	nt	-25	-2	-5	-1
COc1cccc(C(=O)N[C@H](C(=O)N2CCC[C@H]2C(=O)NCc2ccccc2)c2ccccc2)c1	nt	nt	nt	nt	-4	nt
Oc1ccc(C23CC4CC(CC(C4)C2)C3)cc1O	5	-53	99*	90*	-13	-9
O=C(CNC(=O)c1ccco1)OCC(=O)c1ccc(Cl)cc1	1	6	nt	-12	-6	5
C[C@]12c3[nH]c4cc(-c5ccco5)ccc4c3CCN1C(=O)[C@@H](CC(=O)NCc1cccc(C(F)(F)F)c1)C[C@@H]2C(=O)N1CCCCC1	nt	nt	nt	nt	-8	2
Cc1cccc(NC(=O)CCc2ccccc2)c1C	0	0	-2	-1	-5	3
O=Cc1ccnc(-c2ccc(OC(=O)c3ccco3)cc2)n1	1	-23	66	4	-17	2
CN1CCN(C=NC2=NN(c3cccc(C(F)(F)F)c3)CC2)CC1	1	-11	99*	-2	-18	-4
N#CC1=C(N)N(c2ccccc2)C2=C(C(=O)CCC2)C1c1cccs1 (centres undefined)	6	9	12	29*	-6	-1
COC(=O)n1c(=S)oc2cc(Cl)ccc21	0	9	96*	5	nt	nt
Cc1ccc(OCC(=O)N2CCc3ccccc3C2)c(C)c1	5	-10	-6	-2	-3	4
